As a reminder, the inhibition is the drop in the measured response relative to a control, in per cent.

Here are results for 14 compounds from PubChem BioAssay.

The nature of experiment [1]: inhibitors of TNFa-induced NFkB p65 translocation, primary screen, imaging, HUVEC, MLSMR starter and 10KST1 sets (AID 438;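 active = inhibition above 20% together with a positive visual image hit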;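 note: compound added about 3h40 before a 20 min TNFalpha stimulation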;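 for inhibition: signal is the nuclear over cytoplasmic p65 intensity ratio per well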). The note with it: HUVEC TNFa-induced p65 nuclear translocation; cell count: measured here: nuclei count (cytotoxicity indicator), at 2.08 µM; inhibition: at 2 µM, stronger effect = higher value, 0% TNFa-plus-vehicle, 100% no-TNFa wells.
Experiment [2] can be described thus: inhibitors of mutant huntingtin aggregation, primary screen, imaging, exon1htt(103Q)mCFP cells, high-content imaging (AID 483;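 active = visual image review flags a hit and inhibition of aggregation exceeds 20%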;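 note: compound exposure lasted 3 days before fixation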;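 for nuclei count: percent of the per-plate median nuclei count of sample wells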). The note with it: exon1htt(103Q)mCFP cell line, aggregate imaging, at 2 µM; inhibition of aggregation: stronger effect = higher value; nuclei count: measured here: cell count, toxicity.
A short description of experiment [3]: inhibitors of E-selectin induction by TNFa, primary screen, imaging, HUVEC, immunofluorescence, MLSMR starter and 10KST1 sets (AID 487).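 For inhibition: signal is fraction of cell area covered by stained E-selectin grains.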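 For nuclei count: 100% = median nuclei count of all wells on the same plate.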 The note with it: HUVEC TNFalpha-induced E-selectin immunofluorescence imaging, at 2 µM; inhibition: stronger effect = higher value; nuclei count: measured here: cell number, toxicity.
Experiment [4] addresses Voltage-gated potassium channel subunit beta-2 (Rattus norvegicus) (UniProt P62483). The experiment in a line: KvBeta enzyme negative modulators, primary screen, biochemical, NADPH fluorescence (AID 622;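 active = fluorescence slope higher than the sample average by over 3 SD, cut at about -0.22 in these data, passing the limit was not always enough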;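 note: slope of raw intensity against log time taken from 70 to 1610 s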). The note with it: recombinant KvBeta, 4-cyanobenzaldehyde reduction, at 10 µM, stronger effect = higher value.
Experiment [5] has the same target. Description: KvBeta positive modulators, primary screen, biochemical, NADPH fluorescence (AID 623;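 active = NADPH fluorescence slope more negative than the mean of all samples by about 3 SD, 99.7% confidence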;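 note: fluorescence intensity change per second fitted from 20 to 320 s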). The conditions noted are these: Recombinant KvBeta, NADPH fluorescence decrease slope, 10 min; at 10 µM; stronger effect = lower value.
The target of experiment [6] is Alpha-2C adrenergic receptor (Homo sapiens) (UniProt P18825). The experiment in a line: modulators of alpha2C/GIRK thallium flux, primary screen, cell-based, HEK293 alpha2C/GIRK1/2 (AID 624;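 active = fluorescence slope after compound addition differing from the mean of all screened samples at 99.7% confidence, in either direction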;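 note: slope of fluorescence ratio to pre-addition baseline per second over 15 to 24 s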). The note with it: thallium flux BTC fluorescence, at 10 µM, actives lie on both sides.
A short description of experiment [7]: inhibitors of Sendai virus-induced IRF3 signaling, primary screen, TLR/RLR signaling modifier project, cell-based, Sendai virus stimulus, luciferase, 10K MLSCN set (AID 602276;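 active = inhibition at or above 50% at 10 µM; inactive = inhibition below 50%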;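 note: firefly luciferase from ISG56 promoter only with Renilla not read in this screen; 0% = Sendai virus plus DMSO and 100% = medium plus DMSO without virus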). The conditions noted are these: HEK293 RL24 IRF3 luciferase reporter, at 10 µM, stronger effect = higher value. (In general: A reporter such as luciferase makes a cellular process visible.)
The nature of experiment [8]: inhibitors of poly I:C-induced TLR3 signaling, primary screen, cell-based, poly I:C stimulus, luciferase, 10K MLSCN set (AID 602277;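 active = inhibition of the reporter signal at or above 50%; inactive = inhibition below 50%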). The note with it: HEK293-TLR3 RL24 IRF3 luciferase reporter, at 10 µM, stronger effect = higher value.

Structures are written as SMILES. Calls of active or inactive are those of the source.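 Rule for the calls, unless noted: active = visually confirmed hit in the image check and inhibition above 20%; inconclusive = visually confirmed hit but inhibition not above 20%; inactive = no visual hit in the image check.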

Sequence of Voltage-gated potassium channel subunit beta-2 (Rattus norvegicus) (P62483 whole entry, looked up): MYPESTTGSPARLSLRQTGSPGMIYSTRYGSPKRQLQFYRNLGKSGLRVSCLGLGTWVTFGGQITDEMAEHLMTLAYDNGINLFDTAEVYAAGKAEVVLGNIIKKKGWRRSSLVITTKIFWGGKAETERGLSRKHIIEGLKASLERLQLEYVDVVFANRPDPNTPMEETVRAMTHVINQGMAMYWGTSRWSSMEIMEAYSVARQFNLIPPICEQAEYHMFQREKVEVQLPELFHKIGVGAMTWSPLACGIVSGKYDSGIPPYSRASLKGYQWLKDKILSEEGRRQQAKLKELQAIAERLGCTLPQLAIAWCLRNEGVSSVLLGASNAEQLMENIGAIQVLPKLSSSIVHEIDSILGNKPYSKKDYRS
Sequence of Alpha-2C adrenergic receptor (Homo sapiens) (P18825 whole entry, looked up): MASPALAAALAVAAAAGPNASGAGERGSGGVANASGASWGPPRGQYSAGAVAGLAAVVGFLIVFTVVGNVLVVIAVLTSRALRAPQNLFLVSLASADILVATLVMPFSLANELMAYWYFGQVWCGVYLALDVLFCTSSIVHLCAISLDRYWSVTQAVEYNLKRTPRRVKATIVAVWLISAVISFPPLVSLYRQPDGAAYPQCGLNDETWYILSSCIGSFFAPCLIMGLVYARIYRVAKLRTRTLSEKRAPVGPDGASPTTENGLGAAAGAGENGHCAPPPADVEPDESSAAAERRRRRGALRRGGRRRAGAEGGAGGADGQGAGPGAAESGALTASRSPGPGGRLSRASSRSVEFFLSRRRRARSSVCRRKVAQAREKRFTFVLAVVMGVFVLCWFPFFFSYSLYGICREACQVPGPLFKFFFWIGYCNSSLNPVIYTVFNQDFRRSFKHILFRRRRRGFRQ

`Nc1nc2n(n1)C(c1c(F)cccc1Cl)CC(c1ccc(F)cc1)N2` (centres undefined): in experiment [1], the cell count was 868. The inhibition was 3.5% (inactive) in experiment [1], -37% (inactive) in experiment [3], -2.35% (inactive) in experiment [7] and 25.6% (inactive) in experiment [8]. For the same compound, in experiment [2], the inhibition of aggregation is -46.8% (inactive). Besides, the nuclei count in experiment [2] turned out to be 117%; in experiment [3], 110%. The fluorescence slope in experiment [4] is -0.455 (inactive). In addition, the NADPH fluorescence slope in experiment [5] is -1.9e-05 (inactive). The slope in experiment [6] is 0.0048 (inactive).
With `O=C(Oc1ccccc1)c1cccc(COC(=O)c2cnccn2)c1`, in experiment [1], the cell count turned out to be 385. For the same compound, the inhibition is -1.6% (inactive) in experiment [1], 20.7% (inactive) in experiment [3], 5.8% (inactive) in experiment [7] and 3.65% (inactive) in experiment [8]. In addition, in experiment [2], the inhibition of aggregation was 7.9% (inactive). In addition, the nuclei count in experiment [2] stood at 103%; in experiment [3] it was 105%. In addition, the fluorescence slope in experiment [4] was -0.425 (inactive). The NADPH fluorescence slope in experiment [5] is -5.1e-05 (inactive). Further, the slope in experiment [6] is 0.00507 (inactive).
Consider `COc1cc2c(cc1NCc1ccccn1)oc1ccccc12`, for which the cell count in experiment [1] is 304. Also, the inhibition in experiment [1] is -1.5% (inactive); in experiment [3] it was -27.9% (inactive); in experiment [7] it was -24.8% (inactive); in experiment [8], -70.7% (inactive). For the same compound, in experiment [2], the inhibition of aggregation is 20.3% (inactive). The nuclei count was 66.4% in experiment [2] and 90.6% in experiment [3]. In experiment [4], the fluorescence slope was -0.365 (inactive). The NADPH fluorescence slope in experiment [5] was -4.6e-05 (inactive). The slope in experiment [6] is 0.00538 (inactive).
For the compound `Cc1nc2c(-c3ccc(F)cc3)c(C)nn2c(C)c1CCC(=O)NC(C)CCc1ccco1` (centres undefined), the cell count in experiment [1] came to 791. In addition, the inhibition in experiment [1] was 0.6% (inactive); in experiment [3], -23.2% (inactive); in experiment [7], 4.5% (inactive); in experiment [8] it was 26.9% (inactive). Moreover, the inhibition of aggregation in experiment [2] is -37.7% (inactive). Also, the results for the nuclei count in experiment [2] and in experiment [3] were 99.5% and 110%, respectively. In experiment [4], the fluorescence slope was -0.568 (inactive). In addition, in experiment [5], the NADPH fluorescence slope is -3.3e-05 (inactive). Moreover, the slope in experiment [6] is 0.00479 (inactive).
In the case of `CC(C)(C)NC(=O)CN(C(=O)CS(=O)CC(=O)Nc1ccc(F)cc1)c1ccc(Cl)cc1` (centres undefined), the cell count in experiment [1] is 879. In addition, the inhibition in experiment [1] is -4.2% (inactive); in experiment [3] it was -9.8% (inactive); in experiment [7] it was 19.1% (inactive); in experiment [8], 19.5% (inactive). Besides, in experiment [2], the inhibition of aggregation was 3.2% (inactive). Besides, the nuclei count in experiment [2] was 66.8%; in experiment [3] it was 118%. In addition, the fluorescence slope in experiment [4] was -0.35 (inactive). The NADPH fluorescence slope in experiment [5] is 1.3e-05 (inactive). For the same compound, the slope in experiment [6] was 0.00479 (inactive).
`COc1ccc(OCCC(=O)NCc2ccccc2)cc1`: the cell count in experiment [1] came out at 694. Besides, the inhibition in experiment [1] is 0.4% (inactive); in experiment [3], -93.5% (inactive); in experiment [7] it was 4.97% (inactive); in experiment [8], 7.69% (inactive). Further, in experiment [2], the inhibition of aggregation was 19.2% (inactive). Further, the nuclei count in experiment [2] turned out to be 91.9%; in experiment [3] it was 102%. In experiment [4], the fluorescence slope is -0.509 (inactive). Further, the NADPH fluorescence slope in experiment [5] was 9e-06 (inactive). Also, in experiment [6], the slope is 0.00495 (inactive).
With `CCN(c1c(C)n(C)n(-c2ccccc2)c1=O)S(C)(=O)=O`, in experiment [1], the cell count was found to be 614. For the same compound, the inhibition in experiment [1] was 11.6% (inactive); in experiment [3], -98.2% (inactive); in experiment [7], 23.1% (inactive); in experiment [8] it was 24.6% (inactive). In experiment [2], the inhibition of aggregation was 3.3% (inactive). Moreover, the nuclei count in experiment [2] was 104%; in experiment [3], 145%. The fluorescence slope in experiment [4] is -0.58 (inactive). Besides, in experiment [5], the NADPH fluorescence slope is -3.6e-05 (inactive). Further, the slope in experiment [6] is 0.00621 (inactive).
`CC(C)OC(=O)CSc1nnc(-c2ccc(O)cc2)n1Cc1ccccc1`: the cell count in experiment [1] was 289. The inhibition in experiment [1] was -1% (inactive); in experiment [3], -57.2% (inactive); in experiment [7], 20.3% (inactive); in experiment [8], 16.8% (inactive). Moreover, the inhibition of aggregation in experiment [2] is 12.9% (inactive). The results for the nuclei count in experiment [2] and in experiment [3] were 106% and 105%, respectively. The fluorescence slope in experiment [4] was -0.415 (inactive). For the same compound, the NADPH fluorescence slope in experiment [5] was -4.5e-05 (inactive). Moreover, the slope in experiment [6] is 0.00549 (inactive).
Turning to `O=C(CSc1nc2ccccc2s1)N1CCOCC1`, the cell count in experiment [1] is 330. The inhibition in experiment [1] was 0.5% (inactive); in experiment [3] it was -38.9% (inactive); in experiment [7] it was -27.4% (inactive); in experiment [8], -58.1% (inactive). In addition, the inhibition of aggregation in experiment [2] is -12.6% (inactive). Further, the results for the nuclei count in experiment [2] and in experiment [3] were 105% and 118%, respectively. Also, the fluorescence slope in experiment [4] is -0.525 (inactive). Besides, the NADPH fluorescence slope in experiment [5] was -1.9e-05 (inactive). Further, in experiment [6], the slope was 0.00424 (inactive).
Consider `C=CCn1c(SCC(=O)NC2CCCCC2)nnc1-c1sc(N)nc1C`, for which the cell count in experiment [1] worked out at 639. The inhibition in experiment [1] is -7.3% (inactive); in experiment [3] it was -100% (inactive); in experiment [7], 16.9% (inactive); in experiment [8], 16.4% (inactive). In addition, the inhibition of aggregation in experiment [2] was -12.7% (inactive). Moreover, the values for the nuclei count in experiment [2] and in experiment [3] were 101% and 125%, respectively. The fluorescence slope in experiment [4] was -0.516 (inactive). In addition, the NADPH fluorescence slope in experiment [5] was -3.2e-05 (inactive). Moreover, the slope in experiment [6] was 0.00387 (inactive).
Consider `CC(C)C(=O)Nc1ccc2c(c1)nc1n2CCSC1`, for which the cell count in experiment [1] is 378. Also, the inhibition in experiment [1] was -2.5% (inactive); in experiment [3], -3.7% (inactive); in experiment [7] it was -12.7% (inactive); in experiment [8] it was -20.2% (inactive). The inhibition of aggregation in experiment [2] is -0.8% (inactive). In addition, the values for the nuclei count in experiment [2] and in experiment [3] were 113% and 109%, respectively. In addition, the fluorescence slope in experiment [4] is -0.361 (inactive). Besides, the NADPH fluorescence slope in experiment [5] is 1.9e-05 (inactive). For the same compound, the slope in experiment [6] was 0.00311 (inactive).
For `C=CCn1c(SCC(=O)c2cc(C)n(C(C)COC)c2C)nc2sc(C)c(C)c2c1=O` (centres undefined), the cell count in experiment [1] is 357. For the same compound, the inhibition is 3% (inactive) in experiment [1], -1.2% (inactive) in experiment [3], 7.26% (inactive) in experiment [7] and 22.9% (inactive) in experiment [8]. The inhibition of aggregation in experiment [2] is -8.9% (inactive). Besides, the nuclei count worked out at 99.9% in experiment [2] and 100% in experiment [3]. In addition, in experiment [4], the fluorescence slope was -0.459 (inactive). Also, the NADPH fluorescence slope in experiment [5] is 1e-05 (inactive). For the same compound, the slope in experiment [6] was 0.00515 (inactive).
As for `Cc1cccc(-c2nnc(SCC#N)n2-c2cccc(Cl)c2)c1`, the cell count in experiment [1] was determined as 651. For the same compound, the inhibition in experiment [1] is 10.2% (inactive); in experiment [3], 66.1% (inactive); in experiment [7], 10.9% (inactive); in experiment [8], 21.3% (inactive). Moreover, the inhibition of aggregation in experiment [2] was 0.4% (inactive). Further, the values for the nuclei count in experiment [2] and in experiment [3] were 118% and 109%, respectively. Also, the fluorescence slope in experiment [4] was -0.441 (inactive). Further, the NADPH fluorescence slope in experiment [5] was -2.1e-05 (inactive). Moreover, the slope in experiment [6] is 0.00584 (inactive).
For the compound `O=C(Cn1nnc(-c2cc(Cl)ccc2-n2cnnn2)n1)N1CCCc2ccccc21`, the cell count in experiment [1] was determined as 574. The inhibition in experiment [1] was -2.1% (inactive); in experiment [3], -13.8% (inactive); in experiment [7] it was 17.3% (inactive); in experiment [8], 23.2% (inactive). Moreover, the inhibition of aggregation in experiment [2] is -3.1% (inactive). Also, the nuclei count was determined as 97.2% in experiment [2] and 105% in experiment [3]. The fluorescence slope in experiment [4] was -0.425 (inactive). Further, the NADPH fluorescence slope in experiment [5] was -0.000127 (inactive). Also, the slope in experiment [6] was 0.00585 (inactive).
